Source: PubChem BioAssay
Rows were chosen to be rich in hits. Some 7.3% of all compounds tested hit in one or more screens of this group.
Tau FP inhib = qHTS for Inhibitors of Tau Fibril Formation, Fluorescence Polarization; Microtubule-associated protein tau (Homo sapiens), P10636; Potency, µM (top dose mostly 57.7 µM), usual class: inhibitors; 280,000 tested, 0.39% active; K18 P301L tau heparin fibrillization, Alexa594 FP, 6 h; AID 1468, 2008; further: nearly all actives have a fitted effect of over 55% in size
Target sequence (P10636 561-689 P618L limits assumed): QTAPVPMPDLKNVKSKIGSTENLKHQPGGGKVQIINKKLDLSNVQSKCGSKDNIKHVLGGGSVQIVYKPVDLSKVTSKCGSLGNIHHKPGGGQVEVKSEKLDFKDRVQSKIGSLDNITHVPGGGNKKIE
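K18 P301L tau (15 uM unlabeled/0.24 uM Alexa 594-labeled, final) + compound + heparin 20 uM final; 100 mM NaOAc pH 7; 6 hr 37 C; ThT 30 uM final added, 1 hr RT; FP ex 555/em 632 nm.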
Tau fibril ThT = qHTS for Inhibitors of Tau Fibril Formation, Thioflavin T Binding; AID 1460, 2008; Microtubule-associated protein tau (Homo sapiens), P10636; recombinant tau K18 P301L, heparin-induced fibrillization, ThT fluorescence; 270,000 tested, 2.1% active; Potency, µM (highest dose often 57.4 µM), hits mostly inhibitors; further: nearly all actives have a fitted effect of over 55% in size
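Aggregation was driven by heparin (20 uM final) acting on recombinant tau […] bearing P301L in 100 mM sodium acetate pH 7; fibrils were detected with Thioflavin T.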
Gal4-VP16 FLuc = VP16 counterscreen qHTS for inhibitors of ROR gamma transcriptional activity; Drosophila S2 Gal4-VP16 UAS-luciferase, luminescence, 20 h; Potency, µM (series often up to 53.6 µM), most hits filed as inhibitors; 310,000 tested, 3.5% active;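 further: Gal4-VP16 expression switched on by copper sulfate through the metallothionein promoter; nearly all actives have a fitted effect of over 50% in size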
Tau fluor cs = Counterscreen qHTS for Inhibitors of Tau Fibril Formation, Fluorescence Polarization. tau K18 P301L Alexa594 fluorescence, heparin fibrillization. Potency, µM (series often up to 57.7 µM). 280,000 tested, 0.93% active; further: nearly all actives have a fitted effect of over 55% in size
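Human tau K18 P301L (15 uM unlabeled, 0.24 uM Alexa 594-labeled) in 100 mM sodium acetate pH 7 with 20 uM heparin, 6 hr at 37 C. ThT 30 uM added, 1 hr ambient; Alexa 594 FP and total fluorescence read at 555/632 nm.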
RORgamma inh = qHTS for inhibitors of ROR gamma transcriptional activity; Nuclear receptor ROR-gamma (Mus musculus), P51450; Drosophila S2 Gal4-RORgamma UAS-luciferase reporter, 20 h; Potency, µM (doses to about 53.6 µM), actives largely listed as inhibitors; 310,000 tested, 5.4% active; AID 2551, 2010; further: nearly all actives have a fitted effect of over 60% in size
Target sequence (P51450 whole entry, looked up, the tested form may be a part): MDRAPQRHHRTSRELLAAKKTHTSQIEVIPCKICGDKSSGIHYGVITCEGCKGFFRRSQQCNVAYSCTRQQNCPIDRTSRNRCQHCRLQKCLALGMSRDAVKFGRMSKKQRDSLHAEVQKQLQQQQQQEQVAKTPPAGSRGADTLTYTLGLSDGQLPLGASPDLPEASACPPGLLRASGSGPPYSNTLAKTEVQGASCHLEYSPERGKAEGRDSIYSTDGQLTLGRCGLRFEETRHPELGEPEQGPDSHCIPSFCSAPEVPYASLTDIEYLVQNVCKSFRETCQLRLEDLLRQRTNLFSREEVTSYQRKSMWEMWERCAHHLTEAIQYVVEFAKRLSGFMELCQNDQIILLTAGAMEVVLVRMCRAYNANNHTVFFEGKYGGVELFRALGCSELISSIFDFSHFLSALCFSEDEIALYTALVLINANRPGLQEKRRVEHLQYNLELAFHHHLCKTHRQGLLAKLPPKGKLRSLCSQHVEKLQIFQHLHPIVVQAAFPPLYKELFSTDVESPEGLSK
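Schneider cells (Drosophila), stable Gal4 DBD–ROR gamma + UAS-luc; 1 hr cmpd preincubation; Cu2+ induction 700 uM final; 20 hr ambient; luminescence.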
Hits are given with their value; . = inactive; ? = inconclusive; / = not tested or not shown; ! = a repeat was not active; [ ] = dose if it differs, or a comment. The call rests on the fitted dose curve; in most records, active means well fitted curve in the direction sought with a large enough effect; inconclusive means small, poorly fitted or top-dose-only effect, or another doubt; inactive means no such curve, though single readings can be large; an effect the other way counts as inactive or inconclusive.

SMILES	Tau FP inhib	Tau fibril ThT	Gal4-VP16 FLuc	Tau fluor cs	RORgamma inh
Clc1ccc(CCNc2nc3ccccc3s2)cc1	.	.	.	?	11µM
COc1ccc(O)c(/C=N/NC(=O)CCC(=O)Nc2ccc(F)cc2)c1	/	/	.	/	11µM
CCOC(=O)c1ccc(NC(=O)c2nc[nH]c2C(=O)NC2CCN(C(=O)OC(C)(C)C)CC2)cc1	.	.	?	?	.
O=C(NCCO)Nc1ccc2nc(-c3ccco3)c(-c3ccco3)nc2c1	.	.	?	.	.
CCOC(=O)CC(NC(=O)CCc1c(C)nc2cc(-c3ccccc3)nn2c1C)c1ccc(C)cc1 (centres undefined)	.	?	/	.	/
Cc1nc(NCCO)c2nc(-c3ccccc3)n(CCCN(C)C)c2n1	.	.	.	.	.
CC1=C(\C=C/C(C)=C/C=C\C(C)=C\C(=O)O)C(C)(C)CCC1	?	31.6µM!	.	.	?
COc1ccc2oc(=N)c(C(=O)Nc3cccc(C)c3C)cc2c1	/	/	.	/	3.16µM
Cc1ccc(NC(=O)CSc2nsc(SCC(=O)Nc3ccc(C)cc3C)c2C#N)c(C)c1	.	.	.	.	?
COc1cccc2c1CCc1c-2nc2ccccc2c1C(=O)O	/	/	10µM	/	?
O=C(NC(=S)N1CCCCCC1)c1ccc(Cl)cc1Cl	.	.	1µM	.	0.35µM
COc1ccc(NC(=S)Nc2nc(CC(=O)Nc3ccccc3OC)cs2)cc1	.	.	4.47µM	12.6µM[quencher]	1.78µM
O=C(c1ccco1)N1CCN(c2ncnc3c2[nH]c2ccc(Cl)cc23)CC1	.	.	14.1µM	.	.
O=C1CCCC(=O)C1CS(=O)(=O)c1ccccc1	28.2µM	17.8µM	.	.	.
COc1cccc(C(=O)NNC(=S)NC2CCCCC2)c1	.	.	?	.	?
COc1ccc(CC(=O)Nc2nc3c(s2)CC(C(C)(C)C)CC3)cc1 (centres undefined)	.	.	/	.	/
Cc1cccc(C(=O)Nc2nnc(-c3ccncc3)o2)c1	.	.	2.82µM	.	3.16µM
O=C(N1CCOCC1)N1c2ccccc2Sc2ccccc21	.	.	.	.	.
C=CC[n+]1ccc(/C=C2\C=Cc3cc(C)ccc3N2CC)c2ccccc21	31.6µM	3.16µM	1.26µM	.	1.26µM
Cc1nc2ccc(NS(=O)(=O)c3ccc4c(c3)OCCO4)cc2s1	.	.	8.9µM	.	?
Cc1ccc(-c2nn(-c3ccccc3)cc2/C=N/NC(=O)c2ccc(Br)o2)cc1	.	.	4µM	.	2.8µM
CCN1CCN(c2cc(C)c3cc(NC(=O)/C=C/c4cccc(OC)c4OC)ccc3n2)CC1	.	3.2µM	/	18µM[quencher]	/
CC1(C)CC(=O)C2=C(C1)O[C@@]1(c3ccsc3)Cc3cc(C#N)ccc3C2O1	/	/	.[10 µM]	/	.[10 µM]
CC(=O)OC1CC(OC(C)=O)[C@]2(C)C(CC(=O)[C@]3(C)C2CC[C@@]2(C)C(c4ccoc4)OC(=O)C4O[C@@]423)C1(C)C (some centres undefined)	32µM	25µM	.	.	.
CCc1ccc(Oc2coc3cc(OCC(=O)Nc4cc(C)ccc4C)ccc3c2=O)cc1	.	.	7.9µM	.	25µM
SMILES	Tau FP inhib	Tau fibril ThT	Gal4-VP16 FLuc	Tau fluor cs	RORgamma inh
O=C(NC(=S)Nc1cccc([N+](=O)[O-])c1)C1CCCCC1	/	/	?	/	10µM
CCn1c(SCC(=O)NC2CCCCC2)nnc1-c1ccccc1F	/	/	.	/	.
Cc1ccccc1NC(=S)NCc1ccccc1	.	.	11µM	.	4µM
COc1cc(OC)c2ccc(=O)oc2c1C(CC(=O)N1CCCC(C)C1)c1ccc2c(c1)OCO2 (centres undefined)	.	.	.	.	.
CC[C@H](C)[C@H](NC(=O)[C@H](CCC(=O)O)NC(=O)[C@@H](N)CO)C(=O)N[C@@H](CCC(N)=O)C(=O)N[C@@H](CC(C)C)C(=O)N[C@@H](CCSC)C(=O)N[C@@H](Cc1cnc[nH]1)C(=O)N[C@@H](CC(N)=O)C(=O)N[C@@H](CC(C)C)C(=O)NCC(=O)N[C@@H](CCCCN)C(=O)N[C@@H](Cc1cnc[nH]1)C(=O)N[C@@H](CC(C)C)C(=O)N[C@@H](C)C(=O)N[C@@H](CO)C(=O)N[C@H](C(=O)N[C@@H](CCC(=O)O)C(=O)N[C@@H](CCCNC(=N)N)C(=O)N[C@@H](CCSC)C(=O)N[C@@H](CCC(N)=O)C(=O)N[C@@H](Cc1c[nH]c2ccccc12)C(=O)N[C@@H](CC(C)C)C(=O)N[C@@H](CCCNC(=N)N)C(=O)N[C@@H](CCCCN)C(=O)N[C@@H](CCCCN)C(=O)N[C@@H](CC(C)C)C(=O)N[C@@H](CCC(N)=O)C(=O)N[C@@H](CC(=O)O)C(=O)N[C@H](C(=O)N[C@@H](Cc1cnc[nH]1)C(=O)N[C@@H](CC(N)=O)C(=O)N[C@@H](Cc1ccccc1)C(=O)O)C(C)C)C(C)C	/	/	.	/	.
CCCn1c(-c2ccc(F)cc2)nc2c(NCCN(CC)CC)nc(C)nc21	.	.	.	.	.
Cc1cccc(N(Cc2cc3ccc(C)cc3[nH]c2=O)S(=O)(=O)c2ccccc2)c1	/	/	.	/	.
Oc1cccc2ccc(/C=C/c3cccs3)nc12	.	?	?	?	13µM
CCN(c1ccccc1)S(=O)(=O)c1ccc(F)cc1	.	.	.	.	.
CCC(OC(=O)CNS(=O)(=O)c1ccccc1)C(=O)c1ccccc1 (centres undefined)	/	/	.	/	.
Cc1cc(Cl)ccc1NC(=S)NCc1ccc(S(N)(=O)=O)cc1	.	.	.	.	.
Cc1cccc(C(=O)NC(=S)Nc2ccccc2C(F)(F)F)c1	?	.	5.6µM	.	4.5µM
Nc1ncnc2c1nc(Br)n2[C@@H]1O[C@H]2COP(=O)(O)O[C@@H]2[C@@H]1O	.	.	.	.	.
CCC/C=C(\CCC)C(NC(=O)OCC(C)C)c1ccccc1 (centres undefined)	.	.	.	.	.
CC1=NN(C(=O)c2ccc(Cn3cc([N+](=O)[O-])cn3)cc2)C(O)(C(F)(F)F)C1 (centres undefined)	.	.	13µM	.	10µM
Cc1cc(-c2nn(-c3ccccc3F)cc2CN2CCCC(CO)C2)c(C)s1 (centres undefined)	.	7.9µM	.	.	.
COC(=O)COc1ccc2c(=O)c(-c3ccccc3OC)coc2c1	.	.	.	.	.
CN1CC=C2C(C#N)=C(N)C(C#N)(C#N)[C@H](c3cccc(Cl)c3)C2C1 (some centres undefined)	?	20µM	.	.	.
Cc1cc(C)cc(NC(=S)NCCc2ccc(S(N)(=O)=O)cc2)c1	.	.	?	.	10µM
CC(/C=C/c1ccccc1)=N\Nc1nc(C)cc(C)n1	.	?	5µM	.	0.45µM
C=CCn1c(O)c(N=NC(=S)Nc2ccccc2C)c2cc(S(=O)(=O)N3CCOCC3)ccc21	.	.	2µM	?	0.5µM
CC(C)CNC(=S)NC(=O)c1csc([N+](=O)[O-])c1	.	?	?	.	?
CNC(=S)N/N=C/c1c(C)nn(-c2ccc(F)cc2)c1Cl	.	.	7.08µM	.	2.82µM
C/C(=N\NC(=O)c1ccc(-c2ccccc2)cc1)C1C(=O)c2ccccc2C1=O	.[2.34 µM]	.	.	.	?
CN(C)c1ccc(-c2nc(NC3CCNCC3)c3ccccc3n2)cc1	.	?	.	?	?
SMILES	Tau FP inhib	Tau fibril ThT	Gal4-VP16 FLuc	Tau fluor cs	RORgamma inh
CCCCOC(OCCCC)[C@H](O)CSc1ccc2ccccc2c1	.[11.6 µM]	.[11.5 µM]	.[10 µM]	.[11.6 µM]	.[10 µM]
COc1ccc2ccccc2c1/C=N/NC(=O)c1ccc(C)nc1	/	/	.	/	?
COc1ccc(CNc2cc(C)ccc2C)c(OC)c1OC	.	?	.[0.365 µM]	.	.
CN(C)c1ccc(/C=N/NC(=S)NCc2ccccc2)cc1	?	?	2.8µM	?	0.45µM
O=C(NNC(=S)Nc1ccc(Br)cc1Cl)c1ccncc1	.	?	20µM	.	.
Cc1ccc2cc(/C=C(\C#N)C(N)=O)c(N3CCCCC3)nc2c1	.	?	.	.	.
Cc1ncc([N+](=O)[O-])n1S(=O)(=O)c1cc(Br)ccc1Br	/	/	.	/	.[1.91 µM]
